{"source": "PubChem BioAssay AID1347404", "about": "(Pan Lab, Icahn School of Medicine at Mount Sinai, 2020)", "note": "Out of some 140,000 compounds screened, about 860 (0.61%) were called active. Cut-off read from the data, not from the text of the source: active = inhibition above about 25%; inactive = the rest. The full list was thinned out, with actives kept by preference."}
{"molecular_target": "E3 ubiquitin-protein ligase RBX1 (Homo sapiens) + Cullin-1 (Homo sapiens) (UniProt P62877+Q13616)", "sequence (P62877 whole entry, looked up)": "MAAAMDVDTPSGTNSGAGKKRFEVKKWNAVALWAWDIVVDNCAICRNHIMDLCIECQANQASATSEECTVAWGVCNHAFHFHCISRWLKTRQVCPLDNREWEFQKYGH", "sequence (Q13616 whole entry, looked up)": "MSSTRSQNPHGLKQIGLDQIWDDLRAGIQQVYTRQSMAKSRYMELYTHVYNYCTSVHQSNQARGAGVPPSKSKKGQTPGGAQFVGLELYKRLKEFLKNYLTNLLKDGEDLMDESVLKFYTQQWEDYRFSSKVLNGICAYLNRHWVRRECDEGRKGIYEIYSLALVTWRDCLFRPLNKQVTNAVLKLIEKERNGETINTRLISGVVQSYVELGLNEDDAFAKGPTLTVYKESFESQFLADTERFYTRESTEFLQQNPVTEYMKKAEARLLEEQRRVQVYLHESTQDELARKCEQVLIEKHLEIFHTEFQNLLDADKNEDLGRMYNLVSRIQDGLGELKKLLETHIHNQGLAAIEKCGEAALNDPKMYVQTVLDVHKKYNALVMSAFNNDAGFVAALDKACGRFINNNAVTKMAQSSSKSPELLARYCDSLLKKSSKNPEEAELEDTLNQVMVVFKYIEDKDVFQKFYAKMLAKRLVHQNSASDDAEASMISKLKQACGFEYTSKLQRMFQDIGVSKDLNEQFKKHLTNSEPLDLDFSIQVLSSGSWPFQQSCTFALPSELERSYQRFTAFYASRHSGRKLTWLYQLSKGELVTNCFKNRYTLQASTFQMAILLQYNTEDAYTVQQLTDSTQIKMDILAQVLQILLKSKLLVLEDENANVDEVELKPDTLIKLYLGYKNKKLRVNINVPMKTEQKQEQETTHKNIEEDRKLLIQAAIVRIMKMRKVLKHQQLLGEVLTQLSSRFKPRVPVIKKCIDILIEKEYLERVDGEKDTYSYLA", "assay": "blocks human RBX1-Cullin-1 di-ubiquitin formation (AID 1347404)", "conditions": "in vitro K48 di-Ub FRET, acceptor:donor ratio, 45 min; at 10 µM; hits give high values"}
{"smiles": "CCN1CCN(c2nc(-c3ccc(OC)cc3)cc(=O)[nH]2)CC1", "inhibition": "5.84% (inactive)"}
{"smiles": "Clc1ccc(-c2csc(NN=C3c4ccccc4-c4ccccc43)n2)cc1", "inhibition": "-3.38% (inactive)"}
{"smiles": "CN(C)S(=O)(=O)N1CCC(C(=O)Nc2ccc(Cl)c(C(F)(F)F)c2)CC1", "inhibition": "6.61% (inactive)"}
{"smiles": "Cc1cccc(-n2c(C)c(C)n3c4c(=O)n(CCCO)c(=O)n(C)c4nc23)c1", "inhibition": "-0.432% (inactive)"}
{"smiles": "COc1cc(/C=C2\\C(=N)N3N=C(Cc4cccs4)SC3=NC2=O)cc(OC)c1OC", "inhibition": "6.55% (inactive)"}
{"smiles": "O=C(O)c1cccc(N2N=C(c3ccc4c5c(cccc35)C(=O)N(c3ccccc3)C4=O)CC2c2ccccc2)c1", "note": "(centres undefined)", "inhibition": "44.6% (active)"}
{"smiles": "Clc1ccccc1CSc1nnc(-c2ccco2)c(-c2ccco2)n1", "inhibition": "101% (active)"}
{"smiles": "CCCCNC(=O)c1nnn(-c2ccccc2)c1C", "inhibition": "9.64% (inactive)"}
{"smiles": "O=C(O)CSCC(=O)Nc1nccs1", "inhibition": "-17.6% (inactive)"}
{"smiles": "COc1ccc(OC)c(/C=C/C(=O)c2ccc(OC)c(OC)c2)c1", "inhibition": "-2.06% (inactive)"}
{"smiles": "CCN1C(=O)C(=Cc2ccc(-c3ccccc3)o2)C(=O)N(CC)C1=S", "inhibition": "-2.58% (inactive)"}
{"smiles": "CCCN1C(=O)/C(=C\\c2cn(CC(=O)O)c3ccccc23)C(=O)N(c2ccccc2)C1=S", "inhibition": "48.9% (active)"}
{"smiles": "Nc1c(S(=O)(=O)O)cc(Nc2ccc(-c3ccc(Nc4cc(S(=O)(=O)O)c(N)c5c4C(=O)c4ccccc4C5=O)cc3)cc2)c2c1C(=O)c1ccccc1C2=O", "inhibition": "94.8% (active)"}
{"smiles": "Cc1ccc(-c2c3nnc4ccccc4c3nc3sc4c(=O)[nH]c(C)nc4c23)cc1", "inhibition": "6.93% (inactive)"}
{"smiles": "CCCOc1ccccc1/C=C1\\C(=O)NN(c2cccc(Br)c2)C1=O", "inhibition": "20% (inactive)"}
{"smiles": "Clc1ccc(C2=CSC3=Nc4cccc5cccc(c45)N23)cc1", "inhibition": "86.8% (active)"}
{"smiles": "O=C(Nc1ccccc1Cl)c1cc(-c2ccc(Cl)s2)nc2ccccc12", "inhibition": "-7.97% (inactive)"}
{"smiles": "COc1ccccc1C(=O)Nc1ccnn1C1CCN(Cc2nccn2C)CC1", "inhibition": "9.37% (inactive)"}
{"smiles": "Cc1ccccc1Cn1cc(C(=O)N2CCN(C3CCCC3)CC2)nn1", "inhibition": "14.7% (inactive)"}
{"smiles": "Nc1ccc([N+](=O)[O-])cc1OCc1ccccc1", "inhibition": "6.18% (inactive)"}
{"smiles": "CCCNC(=O)c1nnn(-c2ccc(C)cc2)c1C", "inhibition": "2.76% (inactive)"}
{"smiles": "N#CC1=C2c3ccccc3CCC2C(c2ccco2)=NC1=O", "note": "(centres undefined)", "inhibition": "42% (active)"}
{"smiles": "CCn1c2ccccc2c2cc(C=Nc3cccc(Cl)c3C)ccc21", "inhibition": "-4.47% (inactive)"}
{"smiles": "COc1ccc2c(c1)CCCN2Cn1nc(COc2ccc(C3CCCCC3)cc2)n(C)c1=S", "inhibition": "0.371% (inactive)"}
{"smiles": "COC(=O)COc1ccc(/C=N/NC(=O)c2ccc(N(Cc3ccccc3Cl)S(C)(=O)=O)cc2)cc1", "inhibition": "-4.5% (inactive)"}
{"smiles": "COc1ccc(C(=O)CC=Nc2ccc(Oc3ccccc3Cl)cc2)cc1OC", "inhibition": "11.3% (inactive)"}
{"smiles": "c1ccc(-c2oc(-c3ccccc3)c(-c3ccccc3)c2-c2ccccc2)cc1", "inhibition": "-5.11% (inactive)"}
{"smiles": "CCn1c2ccccc2c2cc(NS(=O)(=O)c3ccc(Cl)nc3)ccc21", "inhibition": "-11.1% (inactive)"}
{"smiles": "COCCCN1C(=O)CC(CC(=O)N2CCN(C)C(c3ccccc3)C2)(c2ccccc2OC)C1=O", "note": "(centres undefined)", "inhibition": "9.56% (inactive)"}
{"smiles": "Cc1ccc(Cl)cc1N1CCN(C(=O)C23CC4CC(CC(C4)C2)C3)CC1", "inhibition": "-7.78% (inactive)"}
{"smiles": "CCOC(=O)CNc1nc2ccccc2n2c(C)nnc12", "inhibition": "-3.19% (inactive)"}
{"smiles": "O=C1SC(=Nc2ccccc2)N=C1Cc1cccc(OC(=O)c2ccccc2)c1", "inhibition": "2.05% (inactive)"}
{"smiles": "O=C(COc1ccccc1Cl)Nc1nncs1", "inhibition": "2.7% (inactive)"}
{"smiles": "COc1cc(OC)c(OC)cc1CN1CC[C@@H](N2CCC(O)CC2)[C@H](O)C1", "inhibition": "13% (inactive)"}
{"smiles": "Fc1cc(Br)cc2c1NC(c1ccccc1C(F)(F)F)C1CC=CC21", "note": "(centres undefined)", "inhibition": "1.76% (inactive)"}
{"smiles": "CCNC(=O)N1CCNC(=O)C1CC(=O)N1CCN(c2ccc(OC)cc2)CC1", "note": "(centres undefined)", "inhibition": "16.6% (inactive)"}
{"smiles": "Cc1ccc(NC(=O)c2c(N)sc3c2CCC3)c(C)c1", "inhibition": "43.1% (active)"}
{"smiles": "CSc1ccc(C2C3=C(CCCC3=O)OC(=N)C2C#N)cc1", "note": "(centres undefined)", "inhibition": "3.66% (inactive)"}
{"smiles": "COc1ccc2nc(SCC#CCSc3nc4ccc(OC)cc4[nH]3)[nH]c2c1", "inhibition": "7.63% (inactive)"}
{"smiles": "CCN(Cc1nccn1C)C(=O)c1ccc(N(C)CC2CCCCN2C)nc1", "note": "(centres undefined)", "inhibition": "-0.562% (inactive)"}
{"smiles": "Clc1ccc(COn2nnc3ccccc32)cc1Cl", "inhibition": "-0.0969% (inactive)"}
{"smiles": "N#Cc1ccc(-c2nc3cc(C#N)c(C#N)cc3nc2-c2ccccc2)cc1C#N", "inhibition": "0.0365% (inactive)"}
{"smiles": "O=C(OCc1ccccc1)c1ccc(O)c(O)c1", "inhibition": "43% (active)"}
{"smiles": "Nc1nc2cccnc2cc1Br", "inhibition": "1.54% (inactive)"}
{"smiles": "COC(=O)c1ccc2c(c1)C1C=CCC1C(c1cccc([N+](=O)[O-])c1)N2", "note": "(centres undefined)", "inhibition": "5.03% (inactive)"}
{"smiles": "COc1ccc2c(c1)OC(C)CN(Cc1ccc3cccnc3c1)C2", "note": "(centres undefined)", "inhibition": "1.92% (inactive)"}
{"smiles": "c1cc2nsnc2cc1CN1CCCC(Nc2ccc3c(c2)OCO3)C1", "note": "(centres undefined)", "inhibition": "2.61% (inactive)"}
{"smiles": "O=C(CC1C(=O)NCCN1CCc1ccccc1)NCCCn1ncc2ccccc21", "note": "(centres undefined)", "inhibition": "0.369% (inactive)"}
{"smiles": "O=C1C2CCCN2C(=O)N1CCCCN1CCN(c2cccc(C(F)(F)F)c2)CC1", "note": "(centres undefined)", "inhibition": "-6.27% (inactive)"}
{"smiles": "O=C(NC1CCCN(CCc2ccccc2)C1)c1cccc(N2CCOCC2)c1", "note": "(centres undefined)", "inhibition": "5.73% (inactive)"}
{"smiles": "Cn1c(CC(=O)c2ccc(F)cc2)nccc1=O", "inhibition": "2.65% (inactive)"}
{"smiles": "Cc1ccc(-n2c(C)cc(/C=C3/C(=O)NC(=S)N(c4ccc(Br)cc4)C3=O)c2C)cc1", "inhibition": "-0.744% (inactive)"}
{"smiles": "CCN(CC1CCN(C2CCN(C)CC2)CC1)C(=O)c1occc1C", "inhibition": "9.69% (inactive)"}
{"smiles": "Nc1scc2c1c(=O)oc1ccccc12", "inhibition": "57% (active)"}
{"smiles": "COc1cc(C(=O)O)ccc1OC(=O)C1CCCCC1", "inhibition": "2.41% (inactive)"}
{"smiles": "COCCN(CC1CCN(Cc2ccccc2F)CC1)C(=O)CCCN1CCCCC1=O", "inhibition": "14.5% (inactive)"}
{"smiles": "CC(=O)c1ccc(NC(=O)CCCC(=O)OCC(=O)c2ccc(-c3ccccc3)cc2)cc1", "inhibition": "-6.85% (inactive)"}
{"smiles": "CCOC(=O)C1=C(C)N=c2s/c(=C\\c3cccnc3)c(=O)n2C1c1ccc(OC)c(Br)c1", "note": "(centres undefined)", "inhibition": "-5.43% (inactive)"}
{"smiles": "Cc1ccc(N=C/C=C/c2ccc([N+](=O)[O-])cc2)cc1", "inhibition": "6.74% (inactive)"}
